Source: PubChem (National Center for Advancing Translational Sciences (NCATS))
HPGD inh – blocks human HPGD enzyme activity; P15428; purified HPGD, NADH fluorescence kinetic, PGE2 substrate; Potency, µM, for inactives: at the highest dose activity change, negative = inhibition, most hits filed as inhibitors; 150,000 compounds, 4.3% hits
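20 nM HPGD preincubated 15 min at room temperature with compound in 50 mM Tris-HCl pH 8, 0.01% Tween 20. Started with 1 mM NAD+ and 30 uM prostaglandin E2; NADH fluorescence (360/450 nm) read 5 times over 30-s intervals, last minus first.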
Tau ThT inhib – blocks human tau fibril formation measured by thioflavin T. recombinant tau K18 P301L, heparin-induced fibrillization, ThT fluorescence. Potency, µM (top dose mostly 57.4 µM), without a hit: at the highest dose activity, negative = inhibition, actives largely listed as inhibitors. 270,000 compounds, 2.1% hits; active means well fitted curve in the direction sought with a large enough effect; inconclusive means small, poorly fitted or top-dose-only effect, or another doubt; inactive means no such curve, though single readings can be large; an effect the other way counts as inactive or inconclusive; further: nearly all actives have a fitted effect of over 55% in size
Target sequence (P10636 561-689 P618L limits assumed): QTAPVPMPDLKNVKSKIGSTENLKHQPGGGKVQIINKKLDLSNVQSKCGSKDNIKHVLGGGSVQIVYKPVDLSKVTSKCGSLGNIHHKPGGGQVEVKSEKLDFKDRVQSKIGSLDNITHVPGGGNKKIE
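Tau K18 P301L fragment (15 uM unlabeled plus 0.24 uM Alexa 594-labeled) in 100 mM sodium acetate pH 7 with compound, fibrillization induced by 20 uM heparin for 6 hr at 37 C. Thioflavin T (30 uM) added, fluorescence read after 1 hr (ex 450, em 510 nm).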
Tau FP inhib – tau fibrillization inhibition (FP). P10636. Potency, µM (series often up to 57.7 µM), for inactives: at the top dose activity, negative = inhibition, most hits filed as inhibitors. K18 P301L tau heparin fibrillization, Alexa594 FP, 6 h. 280,000 compounds, 0.39% hits; active means well fitted curve in the direction sought with a large enough effect; inconclusive means small, poorly fitted or top-dose-only effect, or another doubt; inactive means no such curve, though single readings can be large; an effect the other way counts as inactive or inconclusive; further: nearly all actives have a fitted effect of over 55% in size
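Compound effects on tau fibrillization are measured by Alexa 594 fluorescence polarization (ex 555, em 632 nm). K18 P301L tau is used at 15 uM with 0.24 uM labeled tracer, and 20 uM heparin induces aggregation over 6 hr at 37 C.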
KDM4E inh – JMJD2E (human) inhibition | JMJD2E catalytic domain, FDH-coupled NADH fluorescence (FDH is formaldehyde dehydrogenase) | Potency, µM (titrated, usually from 57.1 µM), without a hit: at the highest dose activity change, negative = inhibition, hits mostly inhibitors | 230,000 compounds, 1.6% hits;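 further: 0% = wells with enzyme and -100% = buffer wells without enzyme; nearly all actives have a fitted effect of over 50% in size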
Target sequence (B2RXH2 1-337 limits assumed): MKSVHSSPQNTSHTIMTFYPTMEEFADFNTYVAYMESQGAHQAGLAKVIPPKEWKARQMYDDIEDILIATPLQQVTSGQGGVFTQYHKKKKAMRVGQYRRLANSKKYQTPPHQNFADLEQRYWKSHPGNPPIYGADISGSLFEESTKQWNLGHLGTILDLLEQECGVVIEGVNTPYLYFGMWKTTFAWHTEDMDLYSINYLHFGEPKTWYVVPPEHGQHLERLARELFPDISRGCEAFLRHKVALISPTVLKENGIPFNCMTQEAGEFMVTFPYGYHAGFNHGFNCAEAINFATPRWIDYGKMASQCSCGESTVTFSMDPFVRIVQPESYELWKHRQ
Tau fluor cs – counter-screen for tau fibril formation inhibitors; tau K18 P301L (four-repeat tau fragment) Alexa594 fluorescence, heparin fibrillization; Potency, µM (titrated, usually from 57.7 µM), inactives show top-dose activity change, negative = decrease; 280,000 compounds, 0.93% hits; AID 1463; active means well fitted curve in the direction sought with a large enough effect; inconclusive means small, poorly fitted or top-dose-only effect, or another doubt; inactive means no such curve, though single readings can be large; an effect the other way counts as inactive or inconclusive; further: nearly all actives have a fitted effect of over 55% in size
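Human K18 P301L tau (15 uM unlabeled plus 0.24 uM Alexa 594-labeled, final) in 100 mM sodium acetate pH 7 was mixed with compound and 20 uM heparin and incubated 6 hr at 37 C.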
ALDH1A1 block – blocks purified human ALDH1A1 activity; Purified ALDH1A1, NADH fluorescence, propionaldehyde substrate; Potency, µM (top dose mostly 75.3 µM), for inactives: at the highest dose activity, negative = inhibition, hits mostly inhibitors; 220,000 compounds, 7.3% hits; AID 1030;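 further: plate controls were no enzyme wells and a reference inhibitor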
* marks the source's active call; other numbers are inactive results; ? = inconclusive; / = no result shown; ! = a repeat was not active; [ ] = another dose, or the depositor's remark. In the library only some 9.9% were active in any assay of this set; here they are far more common. Unless noted, the call rests on the fitted dose curve; in most records, active means well fitted inhibition curve with a large enough effect (not every such curve was filed as active); inconclusive means small, poorly fitted or top-dose-only effect, or another doubt; inactive means no such curve, though single readings can be large or run the other way. Unless noted, on the % scale 0 is the no-effect control and ±100 the full control effect; potency means the concentration at half of the fitted maximal effect.

SMILES	HPGD inh	Tau ThT inhib	Tau FP inhib	KDM4E inh	Tau fluor cs	ALDH1A1 block
NC(CO)Cc1ccccc1 (configuration not stated)	-7%	4%	-7%	-11%	-6%	-2%
COc1ccc(S(=O)(=O)Nc2cc([N+](=O)[O-])ccc2OC)cc1	-22%	3%	4%	-9%	2%	?
O=C(/C=C/c1ccc2c(c1)OCO2)c1c(O)n(CCC2=CCCCC2)c(=O)[nH]c1=O	-19%	?	4%	-19%	2%	32µM*
Cc1cccc(-n2c(O)c(/C=N/Nc3nc4c(c(=O)n(C)c(=O)n4C)n3C)c(=O)[nH]c2=S)c1	-28%	13µM*	?	?	?	10µM*
CCSCC[C@H](N)C(=O)O	-14%	/	/	/	/	2%[13.5 µM]
COc1cc(/C=C2/C(=O)N(c3ccccc3)N=C2C)ccc1OS(=O)(=O)c1ccccc1	20µM*	14µM*	-22%	0%	?	?
C=CCCl	-5%	/	/	/	/	6%
CN1C(=O)/C(=C/c2ccc(N3CCCCCC3)o2)C(=O)NC1=S	-20%	14µM*	-2%	1%	-12%	?
C(CCOCC1CO1)COCC1CO1 (configuration not stated)	-1%	/	/	/	/	-14%
Cn1c(O)c(/C=N/Nc2ccccc2)c(=O)n(C)c1=O	/	?	-5%	4%	-14%	10µM*
C[C@]12CC[C@@H]3c4cc(O)c(O)cc4CC[C@H]3[C@@H]1CC[C@@H]2O	/	?	-15%	?	?	/
CCCCC/C=C\C/C=C\C/C=C\C/C=C\CCCC(=O)NCCO	-11%	-9%	-1%	-4%	-4%	10µM*!
Fc1ccc2c(c1)nnn2C1CCN(Cc2nnnn2CCc2ccccc2)CC1	-4%	-3%	-6%	-20%	-11%	-7%
CC[C@H](CO)NC(=O)[C@H]1C=C2c3cccc4[nH]cc(c34)C[C@@H]2N(C)C1	?	/	/	?	/	-11%[20.9 µM]
COc1ccc(N)cc1	-4%	/	/	/	/	?
CCOCCCNC(=O)c1c[nH]c2ccc(S(=O)(=O)N(C)c3ccc(Cl)cc3F)cc2c1=O	/	3%	?	/	?	/
Cc1ncc(CN2CC=C(c3ccccc3)CC2)c(N)n1	-11%	-10%	7%	-27%	-11%	?
CN1C(=O)C(=Cc2coc3ccccc3c2=O)C(=O)N(C)C1=O	/	?	?	-11%	-8%	0.89µM*
CC1(C)C[C@H]2C=C(C=O)[C@]3(C=O)C[C@]3(C)[C@H]2C1	-14%	14µM*	?	-23%	-26%	?
COc1ccc(-c2c3c(=O)n(C)c(=O)n(C)c3c3n2-c2ccccc2NC3c2ccccc2OC)cc1 (configuration not stated)	/	?	10%	/	-9%	/
O=C(Nc1ccc2nc(SCC(=O)N3CCCc4ccccc43)sc2c1)c1cccc(F)c1	/	1%	?	/	?	/
CCCn1c(C)cc(C=O)c1C	/	3%	0%	-1%	3%	7.1µM*
O=c1cc(-c2ccc(O)c(O)c2)oc2c(C3O[C@H](CO)[C@@H](O)[C@H](O)[C@H]3O)c(O)cc(O)c12 (some centres not stated)	-21%	?	-3%	1µM*	-18%	?
O=C1NC(=O)C(=Cc2ccc(OCCOc3ccc([N+](=O)[O-])cc3)cc2)C(=O)N1	/	?	-16%	28µM*	-17%	18µM*
CC(=O)c1ccc2c(c1)C1C(Cl)C(Sc3ccccc3[N+](=O)[O-])CC1C(c1ccccc1)N2 (configuration not stated)	-25%	?	11%	-12%	?	7.9µM*
SMILES	HPGD inh	Tau ThT inhib	Tau FP inhib	KDM4E inh	Tau fluor cs	ALDH1A1 block
Cc1ccc(Cn2ccc(NC(=O)c3cc(-c4ccco4)on3)n2)cc1	-14%	-17%	0%	-16%	-17%	18µM*
O=C(N/N=C\C1C(=O)NC(=S)N(c2ccccc2)C1=O)c1ccc(O)cc1 (configuration not stated)	/	?	-16%	?	-19%	10µM*
CC1O[C@@H](O[C@@H]2C(O)C[C@H](O[C@@H]3C(O)C[C@@H](OC4CC[C@@]5(C)C6CC[C@]7(C)C(C8=CC(=O)OC8)CC[C@@]7(O)C6CC[C@@H]5C4)OC3C)OC2C)CC(O)[C@H]1O (some centres not stated)	-12%	-22%	3%	-7%	-8%	-7%
CCCCNC(=O)Oc1cc(CCl)on1	/	-7%	-8%	-5%	-6%	13µM*
CCN(CC)c1ccc(CN(C)CCc2ccc(OC)c(OC)c2)cc1	6%	-9%	5%	-15%	-9%	13µM*
CCCC1=C(C(=O)OCC)C2(C(=O)Nc3ccccc32)C(C#N)=C(N)O1 (configuration not stated)	-4%	5%	0%	-1%	-2%	11µM*
COc1ccc(CCNCc2ccc3c(c2)n(C)c(=O)n3C)cc1	/	-7%	-8%	/	-7%	/
Cc1cc(C=C2C(=O)N(C)C(=O)N(C)C2=O)c(C)n1-c1ccccc1	/	?	?	-6%	-20%	?
COc1ccc(/C=C2\C(=O)NC(=S)N(C)C2=O)cc1C	/	?	-9%	?	-11%	7.9µM*
COc1cc(-c2nc3ccc(Cl)cn3c2Nc2ccc3c(c2)OCCO3)ccc1O	/	?	13%	/	10µM*[quencher]	/
COc1cc2c(cc1/C=C/[N+](=O)[O-])OCO2	/	?	0%	-21%	-19%	?
O=C1NC(=O)C(=Cc2cc(Cl)ccc2OCc2ccc(C(=O)O)cc2)C(=O)N1	/	?	-17%	?	-17%	3%
C[C@H]1COC2=C1C(=O)C(=O)c1c2ccc2c1CCCC2(C)C	/	13µM*	?	?	-28%	13µM*
Nc1c(C(=O)Nc2ccc([As](=O)(O)O)cc2)cnc2nnnn12	0%	/	/	/	/	-4%[13.5 µM]
CC[C@@H]1CN2CCc3cc(OC)c(OC)cc3[C@H]2C[C@@H]1C[C@H]1NCCc2cc(OC)c(OC)cc21	-6%	/	/	5%[25.5 µM]	/	8%[20.9 µM]
CC1OC(=O)C(C(C)C)NC(=O)C(C(C)C)OC(=O)C(C(C)C)NC(=O)C(C)OC(=O)C(C(C)C)NC(=O)C(C(C)C)OC(=O)C(C(C)C)NC(=O)C(C)OC(=O)C(C(C)C)NC(=O)C(C(C)C)OC(=O)C(C(C)C)NC1=O (configuration not stated)	-12%	-4%	-1%	-2%	-4%	-3%
CC1=[N+]([O-])C2(N)CCc3nonc3C2(O)C1 (configuration not stated)	-10%	-6%	2%	-2%	0%	7.1µM*
CC1COC2=C1C(=O)C(=O)c1c2ccc2c1CCCC2(C)C (configuration not stated)	20µM*	13µM*	?	?	?	22µM*
NC(N)=NCCN=C(N)N	-4%	/	/	/	/	-8%[13.5 µM]
